Measured values published in ChEMBL document CHEMBL1157539, “Thousands of chemical starting points for antimalarial lead identification” (Nature, 2010).

test system: HepG2; assay: GSK_TCMDC: Percent inhibition of human HepG2 cell line. Test compounds present at 10uM.; format: functional

SMILES | Inhibition [%]
Cc1cccc2nc(-c3ccc(-c4ccc(NC(=O)Nc5ccc(Cl)c(Cl)c5)cc4)cc3)[nH]c12 | 37
Cc1cc(N(CCO)CCCN2CCCCC2)nc(Nc2ccc(Cl)cc2)n1.Cl | 12
Cc1cc(N2CC=CCC2)nc(NC(=N)Nc2ccc(Br)cc2)n1 | 10
O=C(OCc1ccccc1)N1CCc2c([nH]c3ccccc23)C1CCC(F)(F)F (stereo not given) | 0
CCc1ccc(O)c(-c2cc(C(=O)Nc3ccc(OC)c(Cl)c3)[nH]n2)c1 | 15
O=C(/C=C/c1ccc(Cl)c(Cl)c1)NCCCCCN1CCC(NC(=S)Nc2cccc(Cl)c2)CC1 | 24
CCCC(C)Nc1nc(C)cc(NCCC(=O)Nc2ccccc2)n1.O=C(O)C(F)(F)F (stereo not given) | 12
Cc1cc(N[C@@H](Cc2ccccc2)C(=O)NCc2cccc(F)c2)nc(NCCc2ccc(F)cc2)n1.O=C(O)C(F)(F)F | 0
CCOc1ccccc1C1C(C(=O)C(C)(C)C)N2c3ccc(Br)cc3C=CC2C12C(=O)c1ccccc1C2=O (stereo not given) | 17
O=C(Nc1ccc(OC2CCN(Cc3ccc(F)cc3)CC2)cc1)c1cccs1.O=C(O)C(F)(F)F | 6
CN1CCC(C(=O)Nc2ccc(-c3cccc(-c4nc5cc(F)ccc5[nH]4)c3)cc2)CC1 | 19
Br.CC1(C)NC(N)=NC(=N)N1OCCSc1ccc(Cl)c(Cl)c1 | 65
C=C[C@H]1CN(CCCCCCC)CC[C@H]1C[C@@H](Cc1ccnc2ccc(OC)cc12)OC(=O)[C@](OC)(c1ccccc1)C(F)(F)F | 12
O=C(/C=C/c1ccc(Cl)cc1)NCCCCCN1CCCN(C(=O)Nc2ccc(F)c(Cl)c2)CC1 | 29
CN(Cc1ccc(NC(=O)CCC2CCN(C(=O)/C=C/c3ccc(Cl)c(Cl)c3)CC2)cc1)C1CCOCC1 | 10
Cc1ccccc1Cn1c(CN2CCC(C(=O)NC3CC3)CC2)cc2ccccc21 | 7
COc1cccc(C2=CC(C)(C)Oc3cc(OCCN(C)C)ccc32)c1.Cl | 57
C=CCN(c1nc(NC)nc(NCc2c(OC)cccc2OC)n1)C1CCCC1 | 18
CCc1c(CCNCCCCCCNCCc2ccccc2)ccc(OC)c1OC.Cl | 33
CN(C)CCOc1ccc(/C(=C(/CCCn2ccnc2)c2ccccc2)c2ccc(O)cc2)cc1 | 13

SMILES | Inhibition [%]
CN1CCN(CCCN(Cc2cccc(-c3cccc(CNCc4ccc5c(c4)OCO5)c3)c2)C(=O)CCC2CCCC2)CC1.O=C(O)C(F)(F)F | 85
Cc1ccc(NC(=O)c2nc(N3CCN(c4ccncc4)CC3)ccc2Cl)cc1F.O=C(O)C(F)(F)F | 51
O=C(NOCCCCOc1ccc(Cl)c(Cl)c1)c1ccccc1 | 2
COc1cc(Nc2ncnc3cc(OC)c(OC)cc23)cc([N+](=O)[O-])c1.Cl | 8
Cc1cc2nc(N/C(N)=N/C(=O)NC3CCCCC3)nc(C)c2cc1C | 20
Cc1c(-c2cccc(C(C)(C)NCCCN3CCCCC3)c2)cnc(N)c1C.Cl | 5
O=C(O)C(F)(F)F.c1cc(CN2CCCCC2)cc(-c2ccc(-c3nc4ccccc4[nH]3)s2)c1 | 11
Oc1cc(Nc2ccnc3cc(-c4cccc(CN5CCCCC5)c4)ccc23)c(F)cc1Cl | 21
CCCCCC(=O)NCC(NCCCNc1cc(=O)c2ccccc2[nH]1)c1cc(Br)cc(Br)c1 (stereo not given) | 0
COc1ccc(-n2ncc(C(=O)N3CCC4(C3)C(=O)N(c3ccccc3)c3ccccc34)c2C)cc1 (stereo not given) | 45
COc1cccc(CNC[C@@H](O)[C@H](Cc2ccccc2)NC(=O)c2cc(N3CCCC3=O)c3[nH]cc(C(C)C)c3c2)c1 | 5
COc1cc([N+](=O)[O-])ccc1NC(=O)Nc1ccc(OC(F)(F)F)cc1 | 14
COc1ccc(Oc2cnc(N)nc2N)c(C(C)C)c1 | 58
COc1ccc2c(c1)[nH]c1c(/C=C/c3ccc([N+](=O)[O-])cc3)nccc12 | 4
CC(C)N1CCN(C(CN2CCN(CCCOc3cccc4ccccc34)CC2)c2ccc(F)cc2)CC1.Cl (stereo not given) | 54
Cc1nc(N/C(N)=N/C(=O)NC2CCCCC2)nc2ccccc12 | 21
O=C(/C=C/c1ccc(Cl)cc1)NCCCCCN1CCN(C(=O)Nc2ccc(Cl)c(C(F)(F)F)c2)CC1 | 18
O=C(/C=C/c1ccc(-c2nc3ccc(Cl)cc3[nH]2)cc1)NC1CCN(Cc2ccccc2)CC1 | 3
O=C(Nc1cccc(C(F)(F)F)c1)N1CCOC(CCN2CCC(c3ccccc3)CC2)(c2ccc(Cl)c(Cl)c2)C1 (stereo not given) | 15
c1ccc(Oc2ccc(Nc3ccnc4cc(-c5csc(CNCCN6CCOCC6)n5)ccc34)cc2)cc1 | 0
